Consider 22 molecules from PubChem BioAssay (NCATS).

Inconclusive results are not listed. Entries that show only a call come without a potency. Activity calls are given as the source filed them. Calls follow the shape of the dose curve; as a rule, active = well fitted curve in the direction sought with a large enough effect; inconclusive = small, poorly fitted or top-dose-only effect, or another doubt; inactive = no such curve, though single readings can be large; an effect the other way counts as inactive or inconclusive.

Lysine-specific demethylase 5B (Homo sapiens), sequence (Q9UGL1 whole entry, looked up): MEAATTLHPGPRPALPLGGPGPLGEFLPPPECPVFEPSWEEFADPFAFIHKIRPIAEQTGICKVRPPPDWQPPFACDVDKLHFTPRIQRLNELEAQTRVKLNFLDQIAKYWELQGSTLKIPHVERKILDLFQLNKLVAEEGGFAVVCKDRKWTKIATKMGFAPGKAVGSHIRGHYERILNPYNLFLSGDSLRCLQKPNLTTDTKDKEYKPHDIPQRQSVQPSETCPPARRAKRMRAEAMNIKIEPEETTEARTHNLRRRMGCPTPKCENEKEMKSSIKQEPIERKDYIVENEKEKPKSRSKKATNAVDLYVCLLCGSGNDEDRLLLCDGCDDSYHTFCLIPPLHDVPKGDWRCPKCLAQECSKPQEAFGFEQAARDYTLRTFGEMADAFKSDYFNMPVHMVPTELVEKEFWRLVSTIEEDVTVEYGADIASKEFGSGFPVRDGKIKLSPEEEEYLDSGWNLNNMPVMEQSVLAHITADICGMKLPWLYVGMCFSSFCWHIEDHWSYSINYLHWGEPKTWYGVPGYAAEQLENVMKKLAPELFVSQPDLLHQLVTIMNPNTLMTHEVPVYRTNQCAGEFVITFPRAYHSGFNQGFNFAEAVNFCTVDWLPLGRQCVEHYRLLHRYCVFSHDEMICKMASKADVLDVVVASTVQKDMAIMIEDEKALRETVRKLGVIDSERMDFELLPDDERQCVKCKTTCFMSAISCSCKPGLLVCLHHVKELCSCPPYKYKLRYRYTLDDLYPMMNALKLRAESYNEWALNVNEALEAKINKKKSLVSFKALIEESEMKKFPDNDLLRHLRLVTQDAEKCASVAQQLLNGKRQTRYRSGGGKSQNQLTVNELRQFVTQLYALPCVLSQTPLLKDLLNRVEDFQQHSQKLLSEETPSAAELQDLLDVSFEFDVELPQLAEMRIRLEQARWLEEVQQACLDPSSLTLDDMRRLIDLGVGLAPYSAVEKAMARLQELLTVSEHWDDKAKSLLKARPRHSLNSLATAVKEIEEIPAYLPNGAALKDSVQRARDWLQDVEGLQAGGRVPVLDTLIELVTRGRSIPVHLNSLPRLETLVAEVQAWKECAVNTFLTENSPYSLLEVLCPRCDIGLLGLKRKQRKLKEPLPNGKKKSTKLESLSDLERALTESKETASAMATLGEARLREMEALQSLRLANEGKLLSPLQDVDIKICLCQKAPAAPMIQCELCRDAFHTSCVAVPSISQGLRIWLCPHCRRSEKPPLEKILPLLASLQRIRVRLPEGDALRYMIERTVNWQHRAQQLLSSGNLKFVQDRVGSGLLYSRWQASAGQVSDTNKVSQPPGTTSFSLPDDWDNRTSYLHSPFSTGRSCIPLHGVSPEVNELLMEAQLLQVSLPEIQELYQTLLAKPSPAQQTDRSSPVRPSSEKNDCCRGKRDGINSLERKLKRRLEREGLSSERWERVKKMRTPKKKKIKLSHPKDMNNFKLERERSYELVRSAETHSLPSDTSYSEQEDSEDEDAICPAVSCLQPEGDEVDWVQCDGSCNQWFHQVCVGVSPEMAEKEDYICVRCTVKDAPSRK

System in one assay: not listed separately
Briefly: ZIKV-mCherry secondary qHTS for Zika virus inhibitors (AID 1347158). Also: top concentration of the series differs between compounds. The settings on record: Vero cells, ZIKV-mCherry infection imaging, 48-72 h; series mostly up to 49.2 µM. The gist of the method:
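Read-out is percent infection: mCherry-positive Vero cells (nuclear-proximal intensity >450 RFU, 3 SD above negative controls) counted by high-content imaging of Hoechst-stained, PFA-fixed wells after 48-72 h with ZIKV-mCherry at MOI 1 and compound.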
(In qHTS, concentration-response curves come from the screen itself.)
As for `O=c1c(O)c(-c2ccc(O)cc2O)oc2cc(O)cc(O)c12`, the Potency entry is “inactive”.

`N[C@@H](Cc1cc(I)c(Oc2cc(I)c(O)c(I)c2)c(I)c1)C(=O)O`: the Potency entry was “inactive”.

As for `O=c1c(O)c(-c2cc(O)c(O)c(O)c2)oc2cc(O)cc(O)c12`, the Potency entry is “inactive”.

In the next assay the test system is Zika virus NS2B-NS3 protease (unlinked complex). Briefly: Primary screen GU Rhodamine qHTS for Zika virus inhibitors: Unlinked NS2B-NS3 protease assay (AID 1347159). Also: nearly all actives have a fitted effect of over 60% in size. Conditions: Recombinant ZIKV NS2B-NS3 protease, Rhodamine110 substrate fluorescence; series mostly up to 107 µM. In short, it runs like this:
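Buffer 10 mM Tris-HCl pH 8.0, 0.01% Tween 20. Unlinked protease 25 nM; compound preincubation 15 min, RT, protected from light. Substrate Rhod110, 1.5 microM; ~15% conversion in 15 min.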
In the case of `CC(=O)NC[C@H]1CN(c2ccc(N3CCOCC3)c(F)c2)C(=O)O1`, the Potency result was “inactive”.

Turning to `CN(C)C(=O)[C@H](O)[C@H](Cc1ccccc1)NC(=O)c1cc2cc(Cl)ccc2[nH]1`, the Potency entry is “inactive”.

Turning to `COc1ccccc1N1CCN(CCN(C(=O)C2CCCCC2)c2ccccn2)CC1`, the Potency result was “inactive”.

A further assay has as its system Zika virus NS2B-NS3 protease (linked). The assay is described as follows: 384 well plate NINDS AMC confirmatory qHTS for Zika virus inhibitors (AID 1347163). Also: nearly all actives have a fitted effect of over 50% in size. Also: potency is read from the fitted curve at half-maximal effect. Conditions: Recombinant NS2B-NS3 protease, Ac-VKTGKR-AMC fluorescence; series mostly up to 100 µM. In short, it runs like this:
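Enzyme (5, 30 or 60 nM final) first met test compounds for ~15 min. The AMC-tagged peptide Ac-VKTGKR-AMC followed at 30 microM. Fluorescence was then recorded at 25 min and scaled against no-enzyme and no-inhibitor wells.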
For the molecule `CC(C)c1ccc2c(c1)c(SC(C)(C)C)c(CC(C)(C)C(=O)O)n2Cc1ccc(Cl)cc1`, the Potency was 14.1 µM (active).

For the molecule `O=c1c(O)c(-c2ccc(O)cc2O)oc2cc(O)cc(O)c12`, the Potency was 141 µM (active).

Consider `N[C@@H](Cc1cc(I)c(Oc2cc(I)c(O)c(I)c2)c(I)c1)C(=O)O`, for which the Potency entry is “inactive”.

Turning to `O=c1c(O)c(-c2cc(O)c(O)c(O)c2)oc2cc(O)cc(O)c12`, the Potency is 158 µM (active).

For another assay, the system named is Zika virus NS2B-NS3 protease (linked construct). The assay is described as follows: 384 well plate NINDS Rhodamine confirmatory qHTS for Zika virus inhibitors (AID 1347164). Also: nearly all actives have a fitted effect of over 65% in size. Also: potency is read from the fitted curve at half-maximal effect. Conditions: rhodamine-110 peptide substrate fluorescence; series mostly up to 2 mM. The gist of the method: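 Cleavage of Ac-LKRR-Rhodamine 110 (10 microM final) by linked protease (final 5, 30 or 60 nM) was followed as fluorescence at 485/538 nm after 25 min, room temperature, dark. Compounds preincubated ~15 min.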
As for `CC(C)c1ccc2c(c1)c(SC(C)(C)C)c(CC(C)(C)C(=O)O)n2Cc1ccc(Cl)cc1`, the Potency was 14.1 µM (active).

As to `O=c1c(O)c(-c2ccc(O)cc2O)oc2cc(O)cc(O)c12`, the Potency was 50.1 µM (active).

Regarding `N[C@@H](Cc1cc(I)c(Oc2cc(I)c(O)c(I)c2)c(I)c1)C(=O)O`, the Potency is 10 µM (active).

On to `O=c1c(O)c(-c2cc(O)c(O)c(O)c2)oc2cc(O)cc(O)c12`, for which the Potency is 39.8 µM (active).

In the case of `COc1c2occc2cc2ccc(=O)oc12`, the Potency entry is “inactive”.

Another assay addresses Lysine-specific demethylase 5B (Homo sapiens) (UniProt Q9UGL1). Briefly: Optimization screen for KDM5B Histone Demethylases FDH coupled qHTS against the LOPAC library (AID 1347166). The settings on record: KDM5B demethylation, FDH-coupled NADH fluorescence (FDH is formaldehyde dehydrogenase); series mostly up to 57.5 µM. The gist of the method: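 KDM5BDeltaAP (200nM final) in 50mM HEPES pH 7.5, 0.01% Tween-20 was preincubated with compound for 10 min at room temperature. A substrate mix of 12.5uM H3K4Me3, 25uM a-ketoglutarate, ascorbate, Fe2+, NAD+ and formaldehyde dehydrogenase was then added. NADH fluorescence (340/450 nm) was read initially and after 30 min.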
As for `Nc1nc(N)c(N=O)c(OCC2CCCCC2)n1`, the result was inactive.

`O=C(O)c1cccnc1Nc1cccc(C(F)(F)F)c1`: the call was inactive.

Turning to `Cc1c(OCC(F)(F)F)ccnc1CS(=O)c1nc2ccccc2[nH]1` (stereo not drawn), the outcome was inactive.

Turning to `O=C(c1ccccc1)c1ccc2n1CCC2C(=O)O` (stereo not drawn), the result was inactive.

`CC(C)c1ccc2c(c1)c(SC(C)(C)C)c(CC(C)(C)C(=O)O)n2Cc1ccc(Cl)cc1`: the outcome was inactive.

As for `C[C@@H](N)C1CCC(C(=O)Nc2ccncc2)CC1` (stereo partly drawn), the molecule was called inactive.

Take `CC(=O)N1CCN(c2ccc(OC[C@H]3CO[C@](Cn4ccnc4)(c4ccc(Cl)cc4Cl)O3)cc2)CC1`: the molecule was called inactive.

As to `Cc1cc(O)c2c(c1)C(=O)c1cc(O)cc(O)c1C2=O`, the outcome was inactive.

Consider `NCCCCNCCCN`, for which the result was inactive.

Turning to `O=Nc1c(-c2c(O)[nH]c3cc(Br)ccc23)[nH]c2ccccc12`, the molecule was called inactive.

As to `CC1(C)NC(=O)N(c2ccc([N+](=O)[O-])c(C(F)(F)F)c2)C1=O`, the result was inactive.

Turning to `COc1ccccc1N1CCN(CCN(C(=O)C2CCCCC2)c2ccccn2)CC1`, the result was inactive.

System in another assay: not listed separately
The assay is described as follows: Vero cells viability qHTS for Zika virus inhibitors (AID 1347167). The settings on record: cytotoxicity counter-screen (Zika); series mostly up to 45.9 µM. In short, it runs like this:
(§1)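 qHTS titration; 24-48 h compound exposure, 37 degrees C/5% CO2; DMEM, 4% FBS; CellTiter Glo ATP luminescence.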
Take `Cc1c(OCC(F)(F)F)ccnc1CS(=O)c1nc2ccccc2[nH]1` (stereo not drawn): the Potency result was “inactive”.

As to `O=C(O)c1cn(-c2ccc(F)cc2)c2cc(N3CCNCC3)c(F)cc2c1=O`, the Potency entry is “inactive”.

With `N[C@@H](Cc1cc(I)c(Oc2cc(I)c(O)c(I)c2)c(I)c1)C(=O)O`, the Potency result is “inactive”.

Take `CN(C)C(=O)[C@H](O)[C@H](Cc1ccccc1)NC(=O)c1cc2cc(Cl)ccc2[nH]1`: the Potency entry was “inactive”.

As to `Cc1nc(-c2ccc(OCC(C)C)c(C#N)c2)sc1C(=O)O`, the Potency result is “inactive”.

As to `COc1cc2c(cc1OC)C1CC(=O)C(CC(C)C)CN1CC2` (stereo not drawn), the Potency entry is “inactive”.

In the case of `COc1c2occc2cc2ccc(=O)oc12`, the Potency entry is “inactive”.

Take `S=c1nc[nH]c2nc[nH]c12`: the Potency result was “inactive”.

System in a further assay: not listed separately
Briefly: HepG2 cells viability qHTS for Zika virus inhibitors (AID 1347168). Conditions: Zika counter-screen; series mostly up to 45.9 µM. The gist of the method: as §1
As to `Cc1c(OCC(F)(F)F)ccnc1CS(=O)c1nc2ccccc2[nH]1` (stereo not drawn), the Potency entry was “inactive”.

As to `CC(C)c1ccc2c(c1)c(SC(C)(C)C)c(CC(C)(C)C(=O)O)n2Cc1ccc(Cl)cc1`, the Potency entry is “inactive”.

For `O=C(O)c1cn(-c2ccc(F)cc2)c2cc(N3CCNCC3)c(F)cc2c1=O`, the Potency entry was “inactive”.

Take `CN(C)C(=O)[C@H](O)[C@H](Cc1ccccc1)NC(=O)c1cc2cc(Cl)ccc2[nH]1`: the Potency entry was “inactive”.

Consider `Cc1nc(-c2ccc(OCC(C)C)c(C#N)c2)sc1C(=O)O`, for which the Potency result is “inactive”.

On to `COc1cc2c(cc1OC)C1CC(=O)C(CC(C)C)CN1CC2` (stereo not drawn), for which the Potency result was “inactive”.

For `COc1c2occc2cc2ccc(=O)oc12`, the Potency result is “inactive”.

As for `S=c1nc[nH]c2nc[nH]c12`, the Potency result is “inactive”.
